# Assay results: PubChem BioAssay (NCI)
# Compounds without any hit were thinned out: in the full panel of roughly 83,000, 20% have a hit.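 Cells were grown in 96-well plates and exposed to the test compound at a single concentration for 48 hours; results are reported as percent growth, with values below 10 considered active.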 Values without a mark were called inactive. The source made the active and inactive calls.
# How the values were obtained:
# Assay in all cases: NCI-60 one-dose screen, 48 h (100 = growth as untreated, 0 = no growth, -100 = all killed)
# Details in all cases: 10 µM unless noted
# HCT-15 colon = test system: HCT-15 colon
# HT29 colon = test system: HT29 colon
# SNB-75 CNS = test system: SNB-75 CNS
# SNB-19 CNS = test system: SNB-19 CNS
# U251 CNS = test system: U251 CNS
# SK-MEL-5 melanoma = test system: SK-MEL-5 melanoma
# UACC-62 melanoma = test system: UACC-62 melanoma
# SK-MEL-28 melanoma = test system: SK-MEL-28 melanoma
# SK-MEL-2 melanoma = test system: SK-MEL-2 melanoma
# EKVX NSCLC = test system: EKVX NSCLC
# SN12C renal = test system: SN12C renal
# UO-31 renal = test system: UO-31 renal
# TK-10 renal = test system: TK-10 renal
# ACHN renal = test system: ACHN renal
# CAKI-1 renal = test system: CAKI-1 renal
# CCRF-CEM leukemia = test system: CCRF-CEM leukemia
# MOLT-4 leukemia = test system: MOLT-4 leukemia
# A498 renal = test system: A498 renal
# LOX IMVI melanoma = test system: LOX IMVI melanoma
# PC-3 prostate = test system: PC-3 prostate
Compound,growth (HCT-15 colon),growth (HT29 colon),growth (SNB-75 CNS),growth (SNB-19 CNS),growth (U251 CNS),growth (SK-MEL-5 melanoma),growth (UACC-62 melanoma),growth (SK-MEL-28 melanoma),growth (SK-MEL-2 melanoma),growth (EKVX NSCLC),growth (SN12C renal),growth (UO-31 renal),growth (TK-10 renal),growth (ACHN renal),growth (CAKI-1 renal),growth (CCRF-CEM leukemia),growth (MOLT-4 leukemia),growth (A498 renal),growth (LOX IMVI melanoma),growth (PC-3 prostate)
Nc1c2c(nc3ccc(Cl)cc13)CC(c1ccccc1)CC2=O (centres undefined),16.7%,13.1%,23.4%,37%,40.9%,30.6%,23.7%,51.5%,59%,40.3%,61.3%,57.8%,79.6%,47.9%,44.5%,43.9%,51%,–,–,–
Cn1cc(-c2csc(-c3cn(C(=O)OC(C)(C)C)c4ccc(Br)cc34)n2)c2cccnc21,93.4%,93.4%,78.9%,93.2%,87.4%,97%,91%,108%,91.5%,79.2%,87.4%,82.4%,92.5%,48.8%,79.3%,–,97.4%,96.3%,–,–
c1ccc(C2Cc3ccccc3C2=NC2CCCCC2)cc1 (centres undefined),94.9%,106%,92.3%,104%,97.9%,103%,99.6%,114%,93.5%,–,101%,89.5%,103%,97%,–,94.8%,102%,97.9%,103%,–
Cc1cc(N=O)cc(C(C)(C)C)c1O,101%,85%,87.7%,98.7%,88.6%,98.3%,–,106%,85.2%,95.4%,101%,92.3%,–,108%,86.1%,–,94.2%,74.3%,98.3%,–
COc1cc(C(=O)/C=C/c2cc(-c3ccc4c(c3)OCO4)n[nH]2)cc(OC)c1OC,19.6%,3.4% (active),26.7%,33.2%,5.54% (active),63%,55.7%,76.2%,84.7%,–,25.7%,39.4%,67%,42.7%,66.3%,–,–,4.49% (active),–,–
C[C@@H](C(=O)O)c1ccc2c3cc(Cl)ccc3n(Cc3cc(=O)oc4ccc(Cl)cc34)c2c1,99.1%,96.9%,90.8%,101%,101%,98.4%,–,99.9%,101%,97%,98.8%,76.3%,116%,99.8%,–,105%,101%,102%,96.4%,–
COc1cc(NC(C)CN(CC(C)C)C(C)C)c2ncccc2c1 (centres undefined),101%,97.5%,80.4%,116%,100%,–,106%,122%,113%,105%,104%,87.6%,120%,99.3%,98.6%,114%,96.6%,–,94.7%,–
COc1cc2[nH]c(C(=O)c3cc(OC)c(OC)c(OC)c3)c(N)c2cc1C#CCO,19.6%,1.02% (active),8.88% (active),26.3%,–,-0.319% (active),31.2%,14.3%,29.6%,–,45.1%,31.5%,66.2%,23%,–,11.5%,29.6%,-16.8% (active),39.4%,10.6%
Nc1c2c(nc3ccc(Br)cc13)CC(c1ccccc1)CC2=O (centres undefined),21.9%,15.7%,-1.66% (active),37%,41.8%,20.1%,38.1%,55.5%,59.2%,27.2%,51.3%,53.1%,85.7%,57.7%,47.2%,19.7%,29.3%,1.16% (active),–,–
Cc1nn(-c2ccc(Cl)cc2)c(=O)n1CCn1cnc2ccccc21,104%,102%,106%,113%,101%,113%,101%,114%,109%,102%,105%,90.8%,108%,109%,95.8%,106%,100%,95.6%,–,–
N#C/C(=C\c1ccc(-c2ccc(Br)cc2)o1)c1nc(-c2ccco2)cs1,80.1%,99.5%,78.9%,92.7%,93.9%,85%,81%,100%,103%,41.6%,92.3%,–,–,95.8%,88.8%,89.9%,94.2%,101%,–,–
O=C(O[C@@H]1Cc2c(O)cc(O)cc2O[C@@H]1c1cc(O)c(O)c(O)c1)c1cc(O)c2c(c1)OCO2,104%,95.3%,93.8%,104%,83.4%,98.5%,–,101%,102%,102%,98.6%,92.2%,88.4%,112%,94.4%,93%,81.5%,117%,95.6%,–
N#CC1C(=N)Cc2ccccc2-c2ccccc21 (centres undefined),37.9%,12.4%,54.3%,64.1%,37.7%,40.7%,39.1%,58.3%,31.1%,67.1%,54.2%,53.8%,78.1%,75%,29%,62.6%,25.8%,55.3%,–,–
O=C(c1ccccc1)C(CN1CCOCC1)c1ccccc1 (centres undefined),1.74% (active),-67% (active),51.8%,78.3%,19.3%,44.5%,22.4%,68.6%,-8.58% (active),–,–,–,9.68% (active),–,–,4.53% (active),19.2%,93%,-34.7% (active),–
CC1(C)C(=O)/C(=C\c2ccco2)C[C@]2(C)[C@H]3CC[C@@H]4[C@@H](C(=O)/C=C/c5ccco5)CC[C@@]4(C)[C@]3(C)CC[C@@H]12,79.6%,75.7%,68.1%,46.8%,50.7%,-49.9% (active),12.5%,32.1%,-0.219% (active),105%,87.2%,58.9%,107%,19.3%,53.9%,50.6%,68.3%,91.3%,–,–
COc1cc(/C=N/NC(=S)NNC(=S)NC2CCCCC2)cc(OC)c1OC,91.9%,108%,91.5%,98.3%,100%,92.5%,85.8%,99%,108%,84.1%,87.8%,70.3%,147%,94.2%,77.7%,88.7%,73.8%,96.6%,–,–
C#CCn1c2c(c3ccccc31)C[C@]1(C)[C@H]3CC[C@@H]4[C@@H]5C(=CCC[C@H]5C(=C)C)CC[C@@]4(C)[C@]3(C)CC[C@H]1C2(C)C,104%,104%,90.3%,100%,106%,100%,95.2%,106%,104%,99.2%,95.6%,77.1%,122%,99.2%,80.1%,114%,99.9%,111%,–,–
